Drawing on PubChem BioAssay AID504374 (National Center for Advancing Translational Sciences (NCATS), 2011), this text covers Potency for 56 compounds.

Screen size: about 1,500 compounds; about 100 (6.7%) were called active. Entries that show only a call come without a potency. Not shown: some 7% with an inconclusive outcome. Calls come from the whole dose curve; as a rule, active = well fitted inhibition curve with a large enough effect; inconclusive = small, poorly fitted or top-dose-only effect, or effect the other way; inactive = flat fitted curve, though single readings scatter. This excerpt belongs to a sample that is enriched for actives.
Potency is the fitted concentration of half-maximal effect.

Sequence of Runt-related transcription factor 1 (Homo sapiens) + Core-binding factor subunit beta (Homo sapiens) (Q01196 whole entry, looked up): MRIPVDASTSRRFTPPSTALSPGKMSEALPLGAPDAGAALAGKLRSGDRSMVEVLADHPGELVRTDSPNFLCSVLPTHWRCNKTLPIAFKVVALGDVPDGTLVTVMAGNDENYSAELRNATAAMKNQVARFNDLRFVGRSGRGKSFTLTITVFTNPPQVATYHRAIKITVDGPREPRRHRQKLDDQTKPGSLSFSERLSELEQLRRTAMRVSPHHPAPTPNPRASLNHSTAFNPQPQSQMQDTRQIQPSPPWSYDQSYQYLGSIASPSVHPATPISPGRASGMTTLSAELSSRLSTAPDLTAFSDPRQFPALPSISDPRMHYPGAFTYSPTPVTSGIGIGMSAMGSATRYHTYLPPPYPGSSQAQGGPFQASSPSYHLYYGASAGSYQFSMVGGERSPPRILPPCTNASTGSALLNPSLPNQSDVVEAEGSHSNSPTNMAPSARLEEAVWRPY
Sequence of Runt-related transcription factor 1 (Homo sapiens) + Core-binding factor subunit beta (Homo sapiens) (Q13951 whole entry, looked up): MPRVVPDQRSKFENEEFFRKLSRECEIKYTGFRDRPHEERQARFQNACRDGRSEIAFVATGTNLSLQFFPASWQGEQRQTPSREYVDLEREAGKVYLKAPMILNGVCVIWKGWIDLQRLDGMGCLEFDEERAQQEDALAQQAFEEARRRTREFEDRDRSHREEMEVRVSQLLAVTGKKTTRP

The target in this experiment is Runt-related transcription factor 1 (Homo sapiens) + Core-binding factor subunit beta (Homo sapiens) (UniProt Q01196+Q13951). As to the kind of experiment: qHTS Assay for Compounds Blocking the Interaction Between CBF-beta and RUNX1 for the Treatment of Acute Myeloid Leukemia: Hit Validation. Note: nearly all actives have a fitted effect of over 60% in size. The following applies: AlphaScreen CBFb-His/RUNX1-biotin binding; series mostly up to 59.8 µM. From the text:
NIH Chemical Genomics Center [NCGC]
NIH Molecular Libraries Probe Production centers Network [MLPCN]
Assay Submitter (PI): Paul Liu
Core Binding Factor (CBF) abnormalities are associated with 20-25% of all acute myeloid leukemias (AML), of which 5-10% are further sub classified as acute myelomonocytic leukemia with eosinophilia, also known as M4Eo in the FAB classification scheme. This subtype of leukemia is usually associated with chromosome 16 inversion (p13:q22). Chromosome 16 inversion results in formation of the fusion oncogene CBFB-MYH11, which encodes the fusion protein CBF-beta-SMMHC.
It has been hypothesized that the interference of CBF-beta and RUNX1 binding could have therapeutic implications for patients with CBF mediated leukemias. We developed a CBF-beta and RUNX1 binding assay in AlphaScreenTM format and optimized it for high throughput screening to search for inhibitors. The goal of this project is to screen MLPCN's compound collection (MLSMR) for identifying the inhibitors of the interaction between CBF-beta and RUNX1 proteins as research probes. If these probes work well in the animal models, the ultimate goal of this project is to development a new drug treatment for this disease.
This assay can not be used to assess how apparent inhibitors interfere with protein binding, and whether inhibitors specifically bind to either protein. Disruption of this protein-protein interaction, through any mechanism, is the intended target activity.
The present data set was run to confirm the activity of hits from the primary screen.
NCGC Assay Protocol Summary:
Step, Parameter, Description
(1) Reagent, 3 uL CBFb-His/RUNX1-biotin mix incubated together for 20 minutes at room temperature (30 nM each)
(2) Compound or control, 23 nL compound stock solution
(3) Incubation, 15 minutes at Room temperature
(4) Reagent, 1 uL 50 ng each of beads (Nickel beads and streptavidin beads)
(5) Incubation, 90 minutes at Room temperature
(6) Detection, Excitation=365 nm Emission=440 nm, Envision reader in AlphaScreenTM mode
Keywords: MLSMR, MLPCN, NIH Roadmap, qHTS, NCGC, Core binding factor, CBF, CBF-beta, Acute myeloid leukemia
On to `NC[C@@H](O)c1ccc(O)c(O)c1`, for which the Potency was 2.82 µM (active).
For `Cc1ccc(-c2c[n+](CC(=O)Nc3ccccc3C)c3n2CCC3)cc1` the value was “inactive”; for `CCOC(=O)C1CCCN(C(=O)Nc2c(-c3ccccc3)noc2C)C1` (stereo unspecified), “inactive”.
For `CCOC(=O)C(=CNNc1c(C)csc1C(=O)OC)C(=O)OCC` the value was “inactive”.
For `c1ccc(-c2nnc(N3CCN(c4ccccc4)CC3)nc2-c2ccccc2)cc1` the value was “inactive”; for `CC(=O)c1cnn(-c2ccc(Cl)c(Cl)c2Cl)c1C`, “inactive”.
Turning to `CN1CCN(C(=O)Nc2cccc(-c3ccccc3)c2)CC1`, the Potency entry is “inactive”.
With `Cc1ccc(C[n+]2cc(-c3ccc(Cl)cc3)n3c2CCC3)cc1`, the Potency result is “inactive”.
For `COc1ccc(/C=N/OC(=O)c2ccc(Cl)cc2)c(Cl)c1OC` the value was “inactive”.
Then `O=C(N/N=C/c1ccc2c(c1)OCCO2)c1ccncc1`, with “inactive”.
As for `COc1ccc(C(=O)/C=C/Nc2cc(C)ccn2)cc1`, the Potency result is “inactive”.
For the compound `COC(=O)[C@H](CC(C)C)NC(=O)N1CCCCC1C` (stereo partly specified), the Potency entry is “inactive”.
Then `Cc1cc([N+](=O)[O-])nn1CC(=O)N/N=C/c1ccccc1F`, with “inactive”.
Then `O=[N+]([O-])c1ccc2c(c1)S(=O)c1ccccc1-2` (stereo unspecified), with “inactive”.
For the compound `Cc1onc(-c2c(Cl)cccc2Cl)c1C(=O)Nc1nc(C(C)(C)C)cs1`, the Potency entry was “inactive”.
Regarding `NC(=O)C1CCN(c2c([N+](=O)[O-])cc(C(F)(F)F)cc2[N+](=O)[O-])CC1`, the Potency result is “inactive”.
In the case of `NC(Cc1ccc(O)c(O)c1)C(=O)O` (stereo unspecified), the Potency was 1.12 µM (active).
Then `CC(c1ccccn1)N(CCN(C)C)C(=S)Nc1cccc(F)c1` (stereo unspecified), with 3.44 µM (active).
Then `CN(C)c1ccc(N2C(=O)CC(c3ccccc3)CC2=O)cc1`, with “inactive”; and `COCc1cc(=O)[nH]c2c1c(-c1ccccc1)nn2C`, with “inactive”.
Then `Cc1cccc(C)c1NC(=S)N1CCOCC1`, with “inactive”; and `O=C(O)c1ccc(/C=N\Nc2ccc(S(=O)(=O)N3CCOCC3)cc2[N+](=O)[O-])cc1`, with “inactive”.
For `COc1cc(/C=N/n2c(-c3ccccc3)n[nH]c2=S)cc(OC)c1O`, the Potency entry is “inactive”.
Then `CC(C)(C)NC(=O)NCCc1ccccc1`, with “inactive”; and `O=c1[nH]nc(N2CCOCC2)c(=O)[nH]1`, with “inactive”.
Then `Fc1ccc(-c2cc(-c3cccs3)cc(-c3ccccc3)n2)cc1`, with “inactive”.
For `Cc1nn(-c2ccccc2)c(NC(=O)c2cccs2)c(-c2ccccc2Cl)c1=O` the value was “inactive”; for `COCc1cc(O)c(O)c(O)c1-c1c(COC)cc(O)c(O)c1O`, 0.631 µM (active); for `CCCCNC(=O)Nc1ccccc1CC`, “inactive”.
Consider `CC(C)(C)OC(=O)N1CCC[C@H]1c1nnc(SCc2ccccc2)o1`, for which the Potency result was “inactive”.
Then `Cc1nn(C)cc1/C=N/NC(=O)c1ccco1`, with “inactive”; and `CC/C(=C(\c1ccccc1)c1ccc(OCCN(C)C)cc1)c1ccccc1`, with 24.4 µM (active).
For `O=C(CCCCCCCCCCC(=O)NCc1cccnc1)NCc1cccnc1` the value was “inactive”.
For `COc1ccccc1/C=C/C=N/n1c(-c2ccccn2)n[nH]c1=S` the value was 11.2 µM (active).
As to `CN(CC(O)CN1CCOCC1)S(=O)(=O)O` (stereo unspecified), the Potency result was “inactive”.
With `CN1CCN(c2nnc(-c3ccccc3)c(-c3ccccc3)n2)CC1`, the Potency entry was “inactive”.
For `COC(=O)[C@H](CC(C)C)NC(=O)NCCC1=CCCCC1` the value was “inactive”; for `CCC1(CC)Nc2ccccc2C(=O)N1c1ccc(OC)cc1`, “inactive”.
Consider `Cc1cc2nc3ccc(=[N+](C)C)cc-3sc2cc1N`, for which the Potency is 6.31 µM (active).
Consider `CCCCNC(=O)Nc1ncn[nH]1`, for which the Potency result was “inactive”.
For `Cc1cccnc1NC(=O)c1csnn1` the value was “inactive”; for `CC(=O)Nc1ccc(S(=O)(=O)Nc2ccc(C(=O)NCC(=O)O)cc2)cc1`, “inactive”.
Then `c1ccc(-c2nnc(-c3ccccn3)nc2NC2CCCCC2)cc1`, with 2.24 µM (active); and `COc1ccc(C2=NOC(CNC(=O)c3ccccc3Br)C2)c(OC)c1` (stereo unspecified), with “inactive”.
In the case of `CCOC(=O)c1nn(-c2ccc([N+](=O)[O-])cc2)cc1O`, the Potency entry was “inactive”.
Then `Cc1c2c(c(O)c3c(O)cccc13)C(=O)O[C@H]2C1C(N(C)C)C(O)=C(C(N)=O)C(=O)[C@H]1O` (stereo partly specified), with 0.631 µM (active).
Then `Cn1c(=O)c2c(nc(N3CCOCC3)n2C/C=C/c2ccccc2)n(C)c1=O`, with “inactive”; and `O=C(c1ccccc1)c1ccc2c(c1)OCCCO2`, with “inactive”.
For `CCOC(=O)CSc1nnc(Cn2nnc3ccccc32)n1-c1ccc(F)cc1` the value was “inactive”.
Regarding `CCc1cccc(NC(=O)CCCCCC2NC(=O)NC2C)c1` (stereo unspecified), the Potency is 0.447 µM (active).
For `Fc1ccccc1/C=N/n1c(-c2cccnc2)n[nH]c1=S` the value was “inactive”; for `CN(C)c1nc(-c2ccccn2)nnc1-c1ccccc1`, 1.41 µM (active).
Then `COc1ccc(/C(C)=N/NC(=O)CNC(=O)Cc2ccccc2)c(OC)c1`, with “inactive”.
For `Cc1ccc(S(=O)(=O)NC(=O)Nc2ccc(OC(F)F)cc2)cc1` the value was “inactive”; for `COc1cccc(C2/C(=C(/O)c3ccccc3)C(=O)C(=O)N2Cc2ccco2)c1` (stereo unspecified), “inactive”.
For `O=C(N/N=C/c1ccco1)c1cc(C2CC2)[nH]n1`, the Potency entry is “inactive”.
